{"source": "PubChem BioAssay (EPA / NIEHS)", "note": "The source made the active and inactive calls. The calls were made as follows: active = hit-call score of the fitted dose curve at least 0.9, where 1 is the maximum; inactive = score below 0.9."}
{"read-out": "Apolipoprotein A-V (APOA5) gene, APOA5 (gene 116519)", "experiment": "LTEA_HepaRG_APOA5: Life Technologies and Expression Analysis (LTEA) Assay for Apolipoprotein A-V (APOA5) gene using HepaRG (AID 2283474)", "settings": "mRNA level, 48 h; actives raise or lower the signal", "description": "LTEA_HepaRG is a cell based, multiplexed-readout assay that uses HepaRG, a human liver cell line, with measurements taken at 48 hours after chemical dosing on a 96-well plate.LTEA_HepaRG_APOA5 is one of 102 assay component(s) measured in the LTEA HepaRG cell culture assay. It is a marker of Steatosis.Data from the assay component LTEA_HepaRG_APOA5 was analyzed into 1 endpoint. This assay endpoint, LTEA_HepaRG_APOA5, was analyzed with bidirectional fitting relative to DMSO as the negative control and baseline of activity. Using a type of inducible reporter, measures of mRNA induction for gain or loss-of-signal activity can be used to understand regulation of transcription factor activity. To generalize the intended target to other relatable targets, this assay endpoint is annotated to the apolipoprotein intended target family, where the subfamily is Steatosis.\nA total of 1060 chemcials from the ToxCast library were tested in eight-point concentration-response experiments. Cell culture and cytotoxicity assays were conducted at Thermo Fisher Scientific's Custom Services facility (Madison, WI). A single lot of human HepaRG cells (Thermo Fisher Scientific, Frederick, MD) was used for the cell culture experiments. 96-well format collagen type I coated plates of human HepaRG cells were prepared using established methods. Briefly, cryopreserved HepaRG cells were thawed, plated at a density of approximately 100,000 cells/well in HepaRG Thaw, Plate, and General Purpose media (HPRG770, Thermo Fisher Scientific), and incubated for 48 hours. 0.5% DMSO was selected as vehicle control to balance the requisite need of DMSO in HepaRG cultures to maintain differentiation (for example, baseline metabolism, proportions of hepatocytes vs. cholangiocytes), while enabling further hepatic receptor pathway activation (for example, PXR and CAR) in response to chemical exposure. 48 hours after plating, the culture medium was replaced with HepaRG Serum-Free Incudtion Media. Cells were exposed to each test chemical in duplicate and maintained in CO2 incubators for another 48 hours. Chemical plates were thawed to room temperature and 200x concentrations of treatment groups were prepared. 8-point conentration-reponse curves were made with the highest exposure at 100 uM, followed by half-log dilutions, all in 0.5% DMSO. Each test plate contained variouse controls, induction positive controls (1mM phenobarbital), cytotoxicity positive controls ([…] aflatoxin B1), vehicle controls (0.5% DMSO), and total lysis controls (0.5% DMSO). Cell morphology images were taken using an Essen IncuCyte FLR automated microscope, with six 96-well plates imaged in about 24 minutes. Images were captured and exported and JPEG files. Spent culture media was transfered to black-well plates for the LDH assay, and remaining media was sorted at -80 C for later use. Cells were treated with RLT buffer and frozen until shipped for gene expression analysis. Total RNA was isolated from the cell suspension in 75 uL of Buffer RLT (Qiagen, Germantown, MD 20874) by Quintiles/Expression Analysis (Durham, NC) using a custom isolation procedure. Total RNA from each plate well was transferred to a preamplification plate. Fluidigm's 96.96 Dynamic ArrayTM (Fluidigm, Amsterdam, the Netherlands) technology was used for gene expression analyses by quantitative reverse transcription polymerase chain reaction (qRT-PCR, performed by Quintiles/Expression Analysis, Durham, NC)89. Standard TaqManTM Assays (Applied Biosystems/ThermoFisher Scientific, Foster City, CA) were used to assess the expression of 93 genes selected based on their selectivity and sensitivity to important hepatic receptors known to be modulated by environmental chemicals; importance in human hepatocyte functionality; and hepatotoxicity. […]"}
{"smiles": "CCCC[C@H]1CN(CC2CCOCC2)C(=O)OC12CCN(C1(C)CCN(C(=O)c3c(C)ncnc3C)CC1)CC2", "outcome": "inactive"}
{"smiles": "O=C(Oc1ccccc1)c1cccc(C(=O)Oc2ccccc2)c1", "outcome": "inactive"}
{"smiles": "CCCCCCC(CCCCCCCCCCC(=O)OCC(COC(C)=O)OC(C)=O)OC(C)=O", "note": "(stereo not given)", "outcome": "inactive"}
{"smiles": "CCc1nc(N)nc(N)c1-c1ccc(Cl)cc1", "outcome": "inactive"}
{"smiles": "O=NO", "outcome": "inactive"}
{"smiles": "CCCCc1nc2cccnc2n1Cc1ccc(-c2ccccc2-c2nnn[nH]2)cc1", "outcome": "inactive"}
{"smiles": "Oc1ccc(O)cc1", "outcome": "inactive"}
{"smiles": "CCCCCCCC(=O)OC", "outcome": "inactive"}
{"smiles": "OCC(O)CO", "outcome": "inactive"}
{"smiles": "O=Cc1ccccc1C=O", "outcome": "inactive"}
{"smiles": "NC(=Nc1ccccc1)Nc1ccccc1", "outcome": "inactive"}
{"smiles": "Cc1cc(Cc2ccc(N)c(C)c2)ccc1N", "outcome": "inactive"}
{"smiles": "N[C@@H](Cc1c[nH]c2ccccc12)C(=O)O", "outcome": "inactive"}
{"smiles": "CC(=O)S[C@H](C(=O)N[C@H]1Cc2ccccc2[C@H]2CCC[C@@H](C(=O)O)N2C1=O)C(C)C", "outcome": "inactive"}
{"smiles": "CC(=O)OC1CC(C)OC(C)O1", "note": "(stereo not given)", "outcome": "inactive"}
{"smiles": "CCCCOC(=O)CCCCC(=O)OCCCC", "outcome": "inactive"}
{"smiles": "O=C(N[C@@H](c1ccccc1)[C@@H]1CCCCN1)c1cccc(C(F)(F)F)c1Cl", "outcome": "inactive"}
{"smiles": "COC(=O)CCC(=O)OC", "outcome": "inactive"}
{"smiles": "O=C(O)CC(O)(CC(=O)O)C(=O)O", "outcome": "inactive"}
{"smiles": "CC(COCC(C)OC(=O)c1ccccc1)OC(=O)c1ccccc1", "note": "(stereo not given)", "outcome": "inactive"}
{"smiles": "NC=O", "outcome": "inactive"}
{"smiles": "NC1CCCCC1", "outcome": "inactive"}
{"smiles": "CC(C)(C)c1ccccc1", "outcome": "inactive"}
{"smiles": "Cc1occc(=O)c1O", "outcome": "inactive"}
{"smiles": "O=C1NC(=O)C(c2ccccc2)(c2ccccc2)N1", "outcome": "inactive"}
{"smiles": "Cc1ccc(-c2cc(C(F)(F)F)nn2-c2ccc(S(N)(=O)=O)cc2)cc1", "outcome": "inactive"}
{"smiles": "O=C1O[C@H]([C@H](O)CO)C(O)=C1O", "outcome": "inactive"}
{"smiles": "CC(C)(O)c1ccc(CNC(=O)c2cccnc2Oc2ccc(F)cc2)cc1", "outcome": "inactive"}
{"smiles": "CC(C)NCC(O)c1ccc(O)c(O)c1", "note": "(stereo not given)", "outcome": "inactive"}
{"smiles": "C#CC(O)C(CC)CCCC", "note": "(stereo not given)", "outcome": "inactive"}
{"smiles": "O=C1OC(c2ccc(O)cc2)(c2ccc(O)cc2)c2ccccc21", "outcome": "inactive"}
{"smiles": "CC(=O)OCC(COC(C)=O)OC(C)=O", "outcome": "inactive"}
{"smiles": "Cc1c(C)c2c(c(C)c1O)CCC(C)(COc1ccc(CC3SC(=O)NC3=O)cc1)O2", "note": "(stereo not given)", "outcome": "inactive"}
{"smiles": "CC(=O)O", "outcome": "inactive"}
{"smiles": "O=C(NS(=O)(=O)/C=C/c1cccs1)c1ccc(F)cc1Br", "outcome": "inactive"}
{"smiles": "CC(C)COC(=O)CCCCC(=O)OCC(C)C", "outcome": "inactive"}
{"smiles": "CC(=O)O[C@]1(C(C)=O)CC[C@H]2[C@@H]3C=C(Cl)C4=CC(=O)[C@@H]5C[C@@H]5[C@]4(C)[C@H]3CC[C@@]21C", "AC50": "84.3 µM (active)"}
{"smiles": "CCCC(=O)O", "outcome": "inactive"}
{"smiles": "CO[C@@H]1COCC[C@@H]1N[C@@H]1CC[C@@](C(=O)N2CCc3ncc(C(F)(F)F)cc3C2)(C(C)C)C1", "outcome": "inactive"}
{"smiles": "CC1=C(C)S(=O)(=O)CCS1(=O)=O", "AC50": "0.187 µM (active)"}
